The record followed here is ChEMBL document CHEMBL1157539, “Thousands of chemical starting points for antimalarial lead identification” (Nature, 2010).

SMILES strings stand for the structures.

Common to all, as to assay type: functional
Assay [1] concerns Plasmodium falciparum. Nature of the assay: GSK_TCMDC: Inhibition of Plasmodium falciparum 3D7 in whole red blood cells, using parasite LDH activity as an index of growth. Test compounds present at 2uM.
In assay [2] the test system is Plasmodium falciparum. Nature of the assay: GSK_TCMDC: Inhibition of Plasmodium falciparum Dd2 in whole red blood cells, using parasite LDH activity as an index of growth. Test compounds present at 2uM.
For another assay, the system named is HepG2. Nature of the assay: GSK_TCMDC: Percent inhibition of human HepG2 cell line. Test compounds present at 10uM.

Usually Inhibition stands for the drop in the measured response relative to a control, in per cent. Lower therefore signals little suppression. In the case of `Cc1cc(C(=O)CN2C(=O)NC3(CCOc4ccccc43)C2=O)c(C)n1Cc1ccco1` (configuration not stated), the Inhibition was determined as 93% with Plasmodium falciparum [1], 42% in the assay with Plasmodium falciparum [2] and 13% in the assay with HepG2.

As for `CCCc1cc(Cc2cnc(N)nc2N)cc(CCC)c1OCCCCCC(=O)OCC`, the Inhibition was determined as 95% with Plasmodium falciparum [1], 0% in the assay with Plasmodium falciparum [2] and 12% in the assay on HepG2.

`O=C(O)C(F)(F)F.c1cc(CNCCN2CCNCC2)cc(-c2ccc(-c3nc4ccccc4[nH]3)cc2)c1`: the Inhibition with Plasmodium falciparum [1] turned out to be 98%; in the assay on Plasmodium falciparum [2] it was 11%; with HepG2, 3%.

With `Cc1cc(NCc2ccccc2)nc2cc(O)ccc12`, the Inhibition in the assay with Plasmodium falciparum [1] was 98%; with Plasmodium falciparum [2] it was 80%; in the assay on HepG2, 0%.

On to `Cl.N#Cc1ccc2c(c1)CN(CCC1CCC(NC(=O)c3cc4cc(OC(F)(F)F)ccc4[nH]3)CC1)CC2` (configuration not stated), for which the results for the Inhibition in the assay on Plasmodium falciparum [1], in the assay with Plasmodium falciparum [2] and in the assay on HepG2 were 100%, 19% and 4%, respectively.

Turning to `COc1ccccc1CCNc1nccc(N[C@@H](Cc2ccccc2)C(=O)NCc2cccs2)n1.O=C(O)C(F)(F)F`, the Inhibition in the assay on Plasmodium falciparum [1] is recorded as 90%; in the assay with Plasmodium falciparum [2], 79%; with HepG2, 34%.

With `O=c1[nH]c2c(cc1CNC1CCCCC1)c(-c1ccc(F)cc1)nn2-c1ccccc1`, the results for the Inhibition with Plasmodium falciparum [1], in the assay with Plasmodium falciparum [2] and with HepG2 were 99%, 88% and 8%, respectively.

As for `COc1cccc(C2C(C(=O)Nc3ccccc3)=C(C)N=c3sc(=Cc4ccc(O)cc4)c(=O)n32)c1` (configuration not stated), the Inhibition is listed as 97% in the assay with Plasmodium falciparum [1], 97% in the assay with Plasmodium falciparum [2] and 15% in the assay with HepG2.

For the compound `COc1ccc(-c2cc(C(=O)N[C@@H](Cc3ccccc3)C(=O)NCCN3CCCCC3)ccc2O)cc1`, the Inhibition in the assay with Plasmodium falciparum [1] was 96%; in the assay on Plasmodium falciparum [2] it was 0%; with HepG2, 0%.

`COc1ccc(/N=[N+](\[O-])c2ccccc2/[N+]([O-])=N/c2ccc(OC)cc2)cc1`: the Inhibition in the assay with Plasmodium falciparum [1] is listed as 84%; in the assay on Plasmodium falciparum [2], 29%; in the assay on HepG2, 13%.

With `CC(C)(C)c1ccc(CNC(=O)c2cc(CNC3CCNCC3)ccc2O)cc1`, the Inhibition came to 96% in the assay with Plasmodium falciparum [1], 8% with Plasmodium falciparum [2] and 6% in the assay with HepG2.

Turning to `CN(C)CCCNc1ncnc2c1[nH]c1ccc(Cl)cc12`, the Inhibition with Plasmodium falciparum [1] came out at 99%; in the assay on Plasmodium falciparum [2], 3%; in the assay on HepG2, 2%.

Consider `Cl.O=S(=O)(Nc1cc2c(cc1O)CCN(C1CCC1)CC2)c1ccc(Oc2ccc(F)cc2)cc1`, for which the Inhibition was 99% in the assay on Plasmodium falciparum [1], 52% in the assay on Plasmodium falciparum [2] and 20% in the assay on HepG2.

On to `CCCC(CNCc1cccc(C)c1)CNc1cc(=O)c2ccccc2[nH]1` (configuration not stated), for which the Inhibition in the assay on Plasmodium falciparum [1] amounted to 99%; in the assay on Plasmodium falciparum [2], 89%; in the assay on HepG2, 0%.

`Oc1ccc2[nH]c(-c3cccc(F)c3)nc2c1CN1CCCC1`: the Inhibition was 100% in the assay on Plasmodium falciparum [1], 47% with Plasmodium falciparum [2] and 0% with HepG2.

Turning to `c1ccc(Nc2nc(-c3ccccn3)cs2)nc1`, the figures for the Inhibition in the assay on Plasmodium falciparum [1], in the assay on Plasmodium falciparum [2] and with HepG2 were 87%, 93% and 45%, respectively.

Consider `Br.C=CCc1cc(Br)ccc1OCCCON1C(N)=NC(N)=NC1(C)C`, for which the Inhibition with Plasmodium falciparum [1] is given as 95%; in the assay on Plasmodium falciparum [2], 97%; in the assay on HepG2, 61%.

Regarding `O=S(=O)(Nc1cccc(CCN2CCC(N3CCCCC3)CC2)c1)c1ccc(Cl)cc1`, the values for the Inhibition with Plasmodium falciparum [1], with Plasmodium falciparum [2] and in the assay on HepG2 were 94%, 23% and 18%, respectively.

`O=C(Nc1cccc(-c2nn3ccccc3c2-c2ccnc(Nc3cccc(F)c3)n2)c1)c1c(F)ccc(F)c1Cl`: the Inhibition is reported as 93% in the assay on Plasmodium falciparum [1], 38% in the assay on Plasmodium falciparum [2] and 41% in the assay on HepG2.

As to `COc1ccc2sc(CNCCCNc3cc(=O)c4ccccc4[nH]3)c(Cl)c2c1.Cl`, the Inhibition in the assay with Plasmodium falciparum [1] came to 85%; in the assay on Plasmodium falciparum [2] it was 42%; in the assay with HepG2 it was 1%.

In the case of `O=C(Nc1cccc(-c2ccc(-c3nc4cc(C(F)(F)F)ccc4[nH]3)s2)c1)c1ccncc1`, the Inhibition turned out to be 99% in the assay on Plasmodium falciparum [1], 46% in the assay with Plasmodium falciparum [2] and 79% with HepG2.

For `O=C(Nc1ccc(CN2CCCCC2)cc1)c1ccc(COc2ccc([N+](=O)[O-])cc2)o1`, the Inhibition in the assay with Plasmodium falciparum [1] came to 86%; in the assay on Plasmodium falciparum [2], 0%; in the assay on HepG2, 12%.

Turning to `Cl.O=C(O[C@H]1CN[C@H](C#Cc2cc3ncnc(Nc4ccc5c(ccn5S(=O)(=O)c5cccs5)c4)c3s2)C1)N1CCOCC1`, the results for the Inhibition in the assay on Plasmodium falciparum [1], in the assay on Plasmodium falciparum [2] and with HepG2 were 85%, 48% and 0%, respectively.

Take `CCN(CCCN1CCCCC1)c1cc(C)nc(Nc2cc(C(F)(F)F)ccc2C)n1.O=C(O)C(F)(F)F`: the results for the Inhibition in the assay with Plasmodium falciparum [1], in the assay on Plasmodium falciparum [2] and in the assay with HepG2 were 96%, 41% and 35%, respectively.

With `CCOc1ccc(OCC)c(N2CCN(CCCCNC(=O)c3ccc(NC(=O)c4ccc(Cl)cc4)cc3)CC2)c1`, the values for the Inhibition in the assay with Plasmodium falciparum [1], with Plasmodium falciparum [2] and with HepG2 were 97%, 40% and 13%, respectively.

With `Cc1cccc(CNc2nc(C)cc(N[C@@H](Cc3ccccc3)C(=O)NCCc3ccccc3)n2)c1.O=C(O)C(F)(F)F`, the Inhibition in the assay with Plasmodium falciparum [1] is given as 99%; in the assay with Plasmodium falciparum [2], 85%; in the assay on HepG2 it was 24%.

As for `Cl.Nc1cc(C(F)(F)F)ccc1Cl`, the figures for the Inhibition in the assay on Plasmodium falciparum [1], in the assay on Plasmodium falciparum [2] and in the assay on HepG2 were 97%, 0% and 8%, respectively.

`Cc1cc(N[C@@H](CC(C)C)C(=O)NCCc2ccccc2)nc(Nc2ccccc2)n1.O=C(O)C(F)(F)F`: the Inhibition in the assay with Plasmodium falciparum [1] is on record as 100%; in the assay with Plasmodium falciparum [2], 38%; in the assay with HepG2, 1%.

`CCc1sc(CN(CCCNc2cc(=O)c3ccccc3[nH]2)Cc2sc(CC)c(Br)c2-c2ccsc2)c(-c2ccsc2)c1Br.Cl`: the Inhibition is 99% in the assay with Plasmodium falciparum [1], 98% with Plasmodium falciparum [2] and 10% in the assay with HepG2.
